Data from PubChem BioAssay AID1159580 (chemical genetic matrix, 2015).
Out of some 5,500 compounds screened, about 2,000 (36%) were called active. About 18% were inconclusive and are not listed. Rule as the data show it: active = normalized growth mostly below about 0.91 (no sharp cut-off); inconclusive = no clear call, values can overlap the other calls; inactive = mostly above about 0.92. Some of the results follow.

Test: chemical genetic growth profiling, strain panel (AID 1159580);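 also: tested at 20 µM; growth read once vehicle control cultures reached saturation at 30 °C; 1 = growth at the plate median or of vehicle wells; lower values mean less growth of the strain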
Conditions: S. cerevisiae deletion strains, growth OD

Measured: normalized growth

CS(=O)(=O)/C(C#N)=C/c1ccccc1OCc1c(Cl)cccc1Cl
inactive: locus YAR019C, strain CDC15, stronger effect = lower value 0.978 | locus YBL105C, strain PKC1, stronger effect = lower value 0.958 | locus YBR135W, strain CKS1, stronger effect = lower value 0.964 | locus YBR136W, strain MEC1, stronger effect = lower value 0.958 | locus YBR160W, strain CDC28, stronger effect = lower value 0.954 | locus YDL017W, strain CDC7, stronger effect = lower value 0.961 | locus YDL028C, strain MPS1, stronger effect = lower value 0.956 | locus YDL101C, strain DUN1, stronger effect = lower value 0.958 | locus YDL108W, strain KIN28, stronger effect = lower value 0.942 | locus YDL132W, strain cdc53, stronger effect = lower value 0.96 | locus YDL214C, strain PRR2, stronger effect = lower value 0.926 | locus YDR052C, strain DBF4, stronger effect = lower value 0.957 | locus YDR054C, strain cdc34, stronger effect = lower value 0.975 | locus YDR226W, strain ADK1, stronger effect = lower value 0.969 | locus YDR477W, strain SNF1, stronger effect = lower value 0.943 | locus YER123W, strain YCK3, stronger effect = lower value 0.913 | locus YER133W, strain GLC7, stronger effect = lower value 0.953 | locus YFL009W, strain cdc4, stronger effect = lower value 0.977 | locus YFL029C, strain CAK1, stronger effect = lower value 0.979 | locus YFR003C, strain YPI1, stronger effect = lower value 0.965 | locus YFR019W, strain FAB1, stronger effect = lower value 0.961 | locus YFR028C, strain CDC14, stronger effect = lower value 0.974 | locus YGR040W, strain KSS1, stronger effect = lower value 0.91 | locus YGR052W, strain FMP48, stronger effect = lower value 0.97 | locus YGR092W, strain DBF2, stronger effect = lower value 0.934 | locus YHR030C, strain SLT2, stronger effect = lower value 1.02 | locus YHR079C, strain IRE1, stronger effect = lower value 1.03 | locus YHR082C, strain KSP1, stronger effect = lower value 1.01 | locus YHR205W, strain SCH9, stronger effect = lower value 0.916 | locus YIL147C, strain SLN1, stronger effect = lower value 0.956 | locus YJL095W, strain BCK1, stronger effect = lower value 0.976 | locus YJL128C, strain PBS2, stronger effect = lower value 0.918 | locus YJL157C, strain FAR1, stronger effect = lower value 0.95 | locus YJR016C, strain ILV3, stronger effect = lower value 0.973 | locus YJR066W, strain TOR1 (second series), stronger effect = lower value 0.947 | locus YJR066W, strain TOR1, stronger effect = lower value 1.04 | locus YKL048C, strain ELM1, stronger effect = lower value 0.901 | locus YKL067W, strain YNK1, stronger effect = lower value 0.942 | locus YKL101W, strain HSL1, stronger effect = lower value 0.892 | locus YKL193C, strain SDS22, stronger effect = lower value 0.968 | locus YKL203C, strain TOR2, stronger effect = lower value 0.996 | locus YLR113W, strain HOG1, stronger effect = lower value 0.866 | locus YLR133W, strain CKI1, stronger effect = lower value 0.92 | locus YLR403W, strain SFP1, stronger effect = lower value 0.885 | locus YML070W, strain DAK1, stronger effect = lower value 0.923 | locus YMR001C, strain CDC5, stronger effect = lower value 0.966 | locus YMR205C, strain PFK2 (second series), stronger effect = lower value 0.953 | locus YMR277W, strain FCP1, stronger effect = lower value 0.978 | locus YNL006W, strain LST8, stronger effect = lower value 0.973 | locus YNL020C, strain ARK1, stronger effect = lower value 0.926 | locus YNL161W, strain CBK1, stronger effect = lower value 0.964 | locus YNL183C, strain NPR1, stronger effect = lower value 1.02 | locus YNL207W, strain RIO2, stronger effect = lower value 0.946 | locus YNL222W, strain SSU72, stronger effect = lower value 0.966 | locus YNL307C, strain MCK1 (second series), stronger effect = lower value 0.945 | locus YOL078W, strain AVO1, stronger effect = lower value 0.962 | locus YOL136C, strain PFK27, stronger effect = lower value 0.879 | locus YOR061W, strain CKA2, stronger effect = lower value 0.922 | locus YOR119C, strain RIO1, stronger effect = lower value 0.986 | locus YOR231W, strain MKK1, stronger effect = lower value 0.948 | locus YOR329C, strain SCD5, stronger effect = lower value 0.968 | locus YPL031C, strain PHO85, stronger effect = lower value 0.934 | locus YPL153C, strain RAD53, stronger effect = lower value 0.95 | locus YPL204W, strain HRR25, stronger effect = lower value 0.897 | locus YPL209C, strain IPL1, stronger effect = lower value 0.967 | locus YPL256C, strain CLN2, stronger effect = lower value 0.979 | locus YPR025C, strain CCL1, stronger effect = lower value 0.969 | locus YPR106W, strain ISR1, stronger effect = lower value 0.948 | locus YPR111W, strain DBF20, stronger effect = lower value 0.924 | strain NNK1, stronger effect = lower value 0.966 | strain TSCII, stronger effect = lower value 0.962
